The full list was thinned out, with hits kept by preference.
Pf Dd2 inh = inhibitors of Plasmodium falciparum Dd2 growth; P. falciparum Dd2 growth, SYBR Green, 72 h; Potency, µM (titrated, usually from 28.9 µM), for the others: top-dose activity, negative = inhibition, usual class: inhibitors; 120,000 compounds, 4.3% hits; AID 1347417; active = well fitted inhibition curve with a large enough effect;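 also: plate controls were DMSO vehicle for no effect and reference drug for full effect; nearly all actives have a fitted effect of over 65% in size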
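Readout: SYBR Green fluorescence, 485 nm excitation, 535 nm emission, after ~16 h lysis at 37C. Before that, Dd2-infected red cells (2.5% hematocrit) grew 72 h with compound, 29 uM top final concentration.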
* = called active by the depositor; i = inactive; [ ] = remark or other dose. Potency is read from the fitted curve at half-maximal effect.

SMILES	Pf Dd2 inh
O=C(Cc1ccc(F)cc1)N1CCC2(CC1)CN[S+](=O)([O-])c1cccnc1O2	0%
Nc1nccc(N2CCN(Cc3ccccc3F)C(CCO)C2)n1 (stereo unspecified)	-11%
Cn1cc(CN2C[C@@H]3C[C@H](C2)c2ccc(NC(=O)COc4ccccc4)c(=O)n2C3)c2ccccc21	-3%
CN(C)C(=O)c1n[nH]c2c1CN(C(=O)c1ccc(F)cc1F)CC2	42%
CNC(=O)c1cc[nH]c1C1CCCN(C(=O)c2ccc(Br)o2)C1 (stereo unspecified)	-6%
Cc1cc(C(F)(F)F)n2ncc(C(=O)N3C[C@@H](C)[C@](O)(C4CCC4)C3)c2n1	14µM*
CC(=O)N1C[C@@H](CN(C)C)[C@H](NC(=O)c2ccccc2OC(F)(F)F)C1	12%
CC(C)NC(=O)N1[C@H]2CC[C@@H]1c1cnc(-c3ccc(F)cc3)nc1C2	-18%
Cc1ccccc1-c1nn(-c2ccc(F)cc2F)cc1CN1CCC[C@@H]1C(N)=O	-17%
O=C1NC2(CCN(C(=O)c3ccc(C(F)(F)F)cc3)CC2)Oc2ccccc21	i
Cc1cc(OCC(=O)Nc2cc(-c3nc4ncccc4o3)ccc2C)ccc1Cl	10µM*
CCOCc1nc(C2CCCN(C(=O)c3ccc(OC)nc3)C2)no1 (stereo unspecified)	i
c1ccc(-c2noc(-c3cncnc3Nc3ccc4c(c3)OCO4)n2)cc1	5.6µM*
COCCN1CCNc2cc(Nc3cccc(OC)c3)ncc2C1	i
Cc1ccc(CN2C[C@@H]3C(=O)N(CCc4ccccc4)C(=O)[C@@H]3C2)s1	4%
CC1(c2ccccc2)N(Cc2ccccc2C#N)C(=O)OC12CCN(C(=O)Cc1ccc(O)cc1)CC2 (stereo unspecified)	i
CNc1cc(C2CC(NS(=O)(=O)c3ccc(Cl)s3)C2)nc(N)n1 (stereo unspecified)	7.9µM*
CCc1nc2c(c(-c3ccc(Cl)cc3)n1)CN([S+](=O)([O-])c1ccc(C)cc1)CC2	i
NC(=O)c1cc[nH]c1C1CCCN(C(=O)c2ccc3ccccc3n2)C1 (stereo unspecified)	-7%
Cc1nc(-c2ccccc2Br)cc([C@H]2CN3CC[C@H]2C[C@@H]3CNC(=O)C2CC2)n1	-1%
O=C(c1ccc(Cl)cc1)N1CC2(CCCN(Cc3ccccn3)C2)Cc2ccccc21 (stereo unspecified)	-29%
CC(=O)Nc1ccc(CN2CCN3C(=O)N(Cc4ccccc4)C[C@H]3C2)cc1	i
CC1=NOC2(CCN([S+](=O)([O-])c3cccc(C(F)(F)F)c3)C2)C1 (stereo unspecified)	10%[44.1 µM]
Cc1ccccc1C(=O)Nc1ccc2nc(N3CCCCC3)cc(C)c2c1	i
c1ccc(CN2CCNc3cc(-c4cccnc4)ncc3C2)cc1	-12%[44.1 µM]
SMILES	Pf Dd2 inh
Cc1ccc(NC(=O)CN2C(=O)NC(c3ccc(Cl)cc3)C3=C2COC3=O)c(Cl)c1 (stereo unspecified)	-18%
CN(Cc1cc(-c2cccs2)n[nH]1)C[C@@H]1CCCN2CCCC[C@H]12	7.1µM*
CCc1cccc(C)c1NC(=O)c1cc(C)nc2c1c(C)nn2-c1cccc(Cl)c1C	11%
COc1cccc(NC(=O)[C@@H]2C[C@H](c3ccc(F)cc3)N([S+](C)(=O)[O-])C2)c1	6.3µM*
COC[C@@H]1CN(S(=O)(=O)c2cn(C)cn2)C[C@H]1c1ccncc1	14%
O=C(c1cc(-c2ccc(Cl)cc2Cl)c2cccn2n1)N1CCOCC1	11%
COc1ccc(CNC(=O)CC[C@]23CC[C@](C)(O)C[C@H]2C(C)(C)C[C@@H]3NCc2ccccn2)cc1	7.9µM*
COc1ccc(-n2nc(C3CCCN(C(=O)Cc4cccc(Cl)c4)C3)[nH]c2=O)cc1 (stereo unspecified)	-23%
O=C(NCc1cccnc1)[C@@H]1C[C@@H](c2ccc(F)cc2)N(CCOc2ccccc2)C1	8.9µM*
CCCS(=O)(=O)N1CCc2nn(C)c(=O)n2CC1	3%
O=C(Nc1ccccc1)[C@H]1CN2CCC1C[C@@H]2Cn1cc(C2(O)CCCCC2)nn1 (stereo partly specified)	i
Cc1nc(-c2ccc(C(F)(F)F)cc2)cc([C@H]2CN3CC[C@H]2C[C@@H]3CNC(=O)C2CC2)n1	i
CCNC(=O)C1C(c2cccc(NC(=O)c3cccs3)c2)OC(=O)N1Cc1ccc(C)cc1 (stereo unspecified)	i
COc1ccc(NC(=O)c2ccco2)cc1NC(=O)COc1ccccc1	1%
COc1ccc(NC(=O)Cn2cc(S(=O)(=O)c3ccc(C)cc3)c(=O)c3ccccc32)cc1OC	-15%
COCCNc1ncccc1-c1noc([C@@H]2CCCN2C2CCN(C(C)=O)CC2)n1	i
CC(=O)N1CCCc2cc(S(=O)(=O)NCc3cccc(C)c3)ccc21	4%
CCOc1ccc(NC(=O)c2nn(C)c3c2CS(=O)(=O)c2ccccc2-3)cc1	-16%
CCCS(=O)(=O)c1c(S(=O)(=O)CCC)c2cc(C(C)(C)C)ccn2c1C(=O)c1ccccc1	2.5µM*
COCCNc1cc(N2CCN(C3CCCCC3)CC2)c2noc3c2c1C(=O)c1ccccc1-3	0.89µM*
Cc1cccc(C(=O)N2CCOc3ccc(CCC(N)=O)cc3C2)c1	-18%
Cc1ccc(S(=O)(=O)NC[C@H]2O[C@@H](CO)[C@@H](O)[C@H]2N2CCN(c3cccc(C(F)(F)F)c3)CC2)cc1	i
COc1ccc(-n2nc(C)c([C@@H]3C=C[C@@H](NCc4ccccc4)C3)c2C)cc1	2.8µM*
CCN(CC)CCSc1nc2ccccc2c(=O)n1-c1ccc(Cl)cc1	7.9µM*
O=C(Cn1c2ncccc2c(=O)n1-c1ccccc1)NCc1ccccc1	-11%
SMILES	Pf Dd2 inh
Cc1cc(NC(=O)c2cccn(Cc3cccc(Cl)c3)c2=O)no1	-5%
NS(=O)(=O)c1ccc(CCNC(=O)c2nc(SCc3ccccc3F)ncc2Cl)cc1	i
Cc1ccc(C)c(CN2C(=O)c3ccccc3S(=O)c3ccc(C(=O)N4CCN(c5ccccc5F)CC4)cc32)c1 (stereo unspecified)	i
Cc1cccc(C(=O)Nc2cccc(C(=O)OCc3cc(=O)n4c5c(sc4n3)CCCC5)c2)c1	22%
Cc1cc(C)cc(NC(=O)c2sc3nc4n(c(=O)c3c2C)N=C(c2ccc(F)cc2)CS4)c1	-4%
Cc1cccc(C(=O)N2CC(N(Cc3cccnc3)S(C)(=O)=O)C2)c1	6%
COc1cccc(CN2Cc3cc(NC(=O)COc4ccccc4)ccc3OC(C)C2=O)c1 (stereo unspecified)	i
COc1ccc(S(=O)(=O)c2c(C(=O)c3ccc(C)c(C)c3)cnc3ccc(F)cc23)cc1	-22%
Cc1ccc(C(=O)NCCSc2c[nH]c3ccccc23)cc1C	7%
Cc1cccc(-n2cc(CN3CCCC(C)(O)C3)c(-c3cccc(F)c3)n2)c1 (stereo unspecified)	8.9µM*
CC(=O)c1cccc(NC(=O)CCCSc2nc(-c3ccco3)cc(C(F)(F)F)n2)c1	3%
COCCN1C(=O)[C@H]2CN(Cc3cc(Br)ccc3OC)C[C@H]2C1=O	-17%
CCOc1ccc(NC(=O)CC2C(=O)N(c3ccccc3)C(=O)N2C2CCCC2)cc1 (stereo unspecified)	-10%
Cc1ccc(-n2ccnc(NCc3cccs3)c2=O)cc1C	16%
Cc1ccc(C(=O)N2CCc3nc(-c4cn[nH]c4)[nH]c3C2)cc1N1CCNC1=O	-15%
COc1cc(NC(=O)Cn2cnc(S(=O)(=O)N3CCCC3)c2)cc(OC)c1OC	i
O=c1cc(N2CCN(c3ccc(F)cc3)CC2)[nH]c(=O)n1-c1cccc(Br)c1	-3%
CC(C)c1ccc(CNC(=O)c2ccc(N3CCCC3)c(NC(=O)NCc3ccccc3)c2)cc1	-7%

Assay outcomes as filed in PubChem.
